Measurements reported in PubChem BioAssay (EPA / NIEHS).
Activity calls are given as the source filed them. How the source made its calls: active means hit-call score of the fitted dose curve at least 0.9, where 1 is the maximum; inactive means score below 0.9.

Key:
Details in all cases: mRNA level, 48 h; actives raise or lower the signal
[1] = read-out: Early growth response protein 1 (EGR1) transcription factor, EGR1 (gene 1958); test: LTEA_HepaRG_EGR1: Life Technologies and Expression Analysis (LTEA) Assay for Early growth response protein 1 (EGR1) transcription factor using HepaRG (AID 2283490)
In short: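 EGR1 transcript levels quantified by qRT-PCR (Fluidigm arrays) against three housekeeping genes after 48 h chemical exposure of HepaRG cells. Eight-point half-log series topping at 100 uM, 0.5% DMSO vehicle, analyzed for gain or loss.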

[2] = read-out: Ezrin (EZR), EZR (gene 7430); test: LTEA_HepaRG_EZR: Life Technologies and Expression Analysis (LTEA) Assay for Ezrin (EZR) using HepaRG (AID 2283491)
In short: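 Read-out is EZR transcript level by qRT-PCR, normalized to three housekeeping genes and fitted bidirectionally against the DMSO control. Human HepaRG cells received test chemicals for 48 h at eight half-log concentrations up to 100 uM in 0.5% DMSO.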

[3] = read-out: Cytochrome P450 3A7 (Homo sapiens) (UniProt P24462); test: LTEA_HepaRG_CYP3A7: Life Technologies and Expression Analysis (LTEA) Assay for CYP3A7 using HepaRG (AID 2283492)
In short: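 Human HepaRG liver cells, 48 h post-plating, switched to serum-free induction medium and exposed in duplicate for 48 h. Dosing: 100 uM top, half-log dilutions, 8 points, 0.5% DMSO vehicle. Read-out: CYP3A7 mRNA, gain or loss fitted against DMSO baseline.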

[4] = read-out: CYP3A5 (gene 1577); test: LTEA_HepaRG_CYP3A5: Life Technologies and Expression Analysis (LTEA) Assay for CYP3A5 using HepaRG (AID 2283493)
In short: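 Readout was CYP3A5 mRNA by qRT-PCR. HepaRG cultures were exposed for 48 h in serum-free induction medium to chemicals at up to 100 uM, and responses were fitted in both directions relative to DMSO vehicle.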

[5] = read-out: Fatty Acid-Binding Protein 1 (FABP1), FABP1 (gene 2168); test: LTEA_HepaRG_FABP1: Life Technologies and Expression Analysis (LTEA) Assay for Fatty Acid-Binding Protein 1 (FABP1) using HepaRG (AID 2283494)
In short: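 FABP1 expression by TaqMan qRT-PCR, normalised to three housekeeping genes, in HepaRG cells after 48 h chemical treatment. Eight-point half-log series topping at 100 uM in 0.5% DMSO, duplicates; gain or loss fitted relative to vehicle.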

[6] = read-out: Cytochrome P450 7A1 (Homo sapiens) (UniProt P22680); test: LTEA_HepaRG_CYP7A1: Life Technologies and Expression Analysis (LTEA) Assay for Cytochrome P450 7A1 (CYP7A1) using HepaRG (AID 2283496)
In short: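 Using 0.5% DMSO as vehicle and baseline, chemicals were tested in duplicate over an 8-point range from 100 uM on HepaRG cells for 48 h; qRT-PCR signals were normalised to ACTB, GAPDH and POLR2A.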

[7] = read-out: Glutamate-cysteine ligase catalytic (GCLC), GCLC (gene 2729); test: LTEA_HepaRG_GCLC: Life Technologies and Expression Analysis (LTEA) Assay for Glutamate-cysteine ligase catalytic (GCLC) using HepaRG (AID 2283498)
In short: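 Expression by TaqMan qRT-PCR, normalized to three housekeeping genes (ACTB, GAPDH, POLR2A), with up- or down-regulation fitted against DMSO. HepaRG cells dosed in duplicate for 48 h with 8 half-log concentrations up to 100 uM, vehicle 0.5% DMSO.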

[8] = read-out: growth arrest and DNA damage 45 (GADD45G), GADD45G (gene 10912); test: LTEA_HepaRG_GADD45G: Life Technologies and Expression Analysis (LTEA) Assay for growth arrest and DNA damage 45 (GADD45G) using HepaRG (AID 2283499)
In short: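 Gain or loss of GADD45G mRNA, quantified by TaqMan qRT-PCR against three housekeeping genes, is fitted in both directions relative to 0.5% DMSO. Human HepaRG cultures receive test chemical for 48 h at up to 100 uM.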

[9] = read-out: Cytochrome P450 4A22 (Homo sapiens) (UniProt Q5TCH4); test: LTEA_HepaRG_CYP4A22: Life Technologies and Expression Analysis (LTEA) Assay for Cytochrome P450 4A22 (CYP4A22) using HepaRG (AID 2283495)
In short: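 Readout is CYP4A22 transcript induction or loss, quantified by qRT-PCR and normalized to ACTB, GAPDH and POLR2A. Human HepaRG cells receive test chemicals for 48 h at eight half-log concentrations from 100 uM in 0.5% DMSO.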

[10] = read-out: Glutathione S-Transferase (GSTA2), GSTA2 (gene 2939); test: LTEA_HepaRG_GSTA2: Life Technologies and Expression Analysis (LTEA) Assay for Glutathione S-Transferase (GSTA2) using HepaRG (AID 2283497)
In short: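 GSTA2 transcript levels came from Fluidigm TaqMan qRT-PCR normalized to three housekeeping genes, fitted in both directions against DMSO. HepaRG cultures received chemicals for 48 h in serum-free induction medium (0.5% DMSO), 8 half-log concentrations up to 100 uM, duplicate.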

Measured: AC50

Sequence of Cytochrome P450 3A7 (Homo sapiens) (P24462 whole entry, looked up): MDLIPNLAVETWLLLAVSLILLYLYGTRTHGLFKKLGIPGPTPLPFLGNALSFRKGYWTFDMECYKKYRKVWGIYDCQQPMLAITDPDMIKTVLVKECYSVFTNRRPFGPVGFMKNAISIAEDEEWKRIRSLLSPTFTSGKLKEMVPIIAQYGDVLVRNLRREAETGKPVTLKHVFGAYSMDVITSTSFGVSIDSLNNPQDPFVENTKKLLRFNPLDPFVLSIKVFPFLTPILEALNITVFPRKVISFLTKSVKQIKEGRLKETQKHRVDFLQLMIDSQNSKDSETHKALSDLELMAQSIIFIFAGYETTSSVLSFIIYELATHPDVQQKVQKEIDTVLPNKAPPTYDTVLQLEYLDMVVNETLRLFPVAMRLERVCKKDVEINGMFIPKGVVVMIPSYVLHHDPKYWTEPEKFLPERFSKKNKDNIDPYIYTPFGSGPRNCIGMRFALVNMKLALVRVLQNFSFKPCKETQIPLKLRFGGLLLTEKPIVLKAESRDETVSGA

Clc1nc(Cl)nc(Nc2ccccc2Cl)n1
not listed: [9] | [10]
inactive: all other assays above

CNC(=O)N(C)c1nnc(C(C)(C)C)s1
not listed: [9] | [10]
inactive: all other assays above

Cc1cc(C)nc(Nc2ccccc2)n1
active: [6] 3.4 µM
not listed: [2] | [10]
inactive: all other assays above

Clc1cccc(C(Cl)(Cl)Cl)n1
not listed: [2] | [3] | [10]
inactive: all other assays above

CCOc1nc(C(Cl)(Cl)Cl)ns1
active: [1] 1.12 µM | [7] 0.939 µM
inactive: [4] | [5] | [10] | [8]

CC(C)N1C(=O)N(c2ccccc2)CSC1=NC(C)(C)C
inactive: [1] | [3] | [4]
active: [5] 44.8 µM | [9] 63.6 µM | [6] 70.4 µM | [7] 81.8 µM | [8] 76.1 µM

CNC(=O)Oc1cccc2ccccc12
not listed: [2] | [3] | [9]
inactive: all other assays above

CCOC(=O)C(C)OC(=O)c1cc(Oc2ccc(C(F)(F)F)cc2Cl)ccc1[N+](=O)[O-] (stereo unspecified)
inactive: [7]
active: [1] 18.7 µM | [4] 27.5 µM | [5] 14.5 µM | [6] 50 µM | [8] 3.82 µM

COc1cc(OC)nc(NC(=O)NS(=O)(=O)c2ncccc2OCC(F)(F)F)n1
active: [9] 0.628 µM | [8] 0.19 µM
inactive: [1] | [4] | [5] | [6] | [7]

N#CN=C1SCCN1Cc1ccc(Cl)nc1
not listed: [2] | [9] | [10]
inactive: all other assays above

CCCN(CC)CC1COC2(CCC(C(C)(C)C)CC2)O1 (stereo unspecified)
inactive: [1] | [4] | [5] | [9] | [6] | [7]

COCC(C)N(C(=O)CCl)c1c(C)csc1C (stereo unspecified)
inactive: [1] | [4] | [8]
active: [5] 50 µM | [6] 29.5 µM | [7] 50 µM

CCCCC(C#N)(Cn1cncn1)c1ccc(Cl)cc1 (stereo unspecified)
active: [5] 13.1 µM | [8] 11.7 µM
inactive: [1] | [4] | [6] | [10] | [7]

O=C(O)c1c(Cl)ccc2cc(Cl)cnc12
not listed: [2] | [3]
inactive: all other assays above

COc1cc(Cl)c(OC)cc1Cl
inactive: [1] | [4] | [5] | [6] | [7] | [8]

CN/C(=N\[N+](=O)[O-])NCc1cnc(Cl)s1
inactive: [1] | [4] | [10] | [7] | [8]
active: [5] 33.4 µM | [6] 50 µM

COC(=O)NS(=O)(=O)c1ccc(N)cc1
not listed: [2] | [3] | [9]
inactive: all other assays above

CC(C)Nc1nc(Cl)nc(NC(C)C)n1
active: [3] 2.51 µM | [5] 19.2 µM | [6] 50 µM
not listed: [2] | [9]
inactive: all other assays above

O=C1C2CC=CCC2C(=O)N1SC(Cl)(Cl)Cl (stereo unspecified)
not listed: [2] | [3]
inactive: all other assays above

CCOP(=S)(OCC)Oc1nc(Cl)n(C(C)C)n1
active: [6] 2.01 µM
inactive: [1] | [4] | [5] | [7] | [8]

O=C(Nc1ccccc1-c1ccc(Cl)cc1)c1cccnc1Cl
active: [5] 33.9 µM | [6] 17 µM
not listed: [2] | [3]
inactive: all other assays above

CC(C)(C)C(=O)C(Oc1ccc(Cl)cc1)n1cncn1 (stereo unspecified)
active: [5] 50 µM | [9] 30.1 µM
inactive: [1] | [4] | [6] | [7] | [8]

CCNP(=S)(OC)O/C(C)=C/C(=O)OC(C)C (stereo unspecified)
not listed: [2] | [3] | [10]
inactive: all other assays above

CC(C)NC(=O)N1CC(=O)N(c2cc(Cl)cc(Cl)c2)C1=O
active: [5] 13.2 µM | [6] 13.1 µM | [10] 25 µM | [8] 50 µM
inactive: [1] | [3] | [4] | [7]

O=P(O)(O)CCCl
inactive: [1] | [4] | [5] | [6] | [7] | [8]

CN=C=S
not listed: [2] | [3] | [9]
inactive: all other assays above

COc1ccc(-c2ccccc2)cc1NNC(=O)OC(C)C
not listed: [2] | [3] | [10]
inactive: all other assays above

Cc1c(COC(=O)[C@@H]2[C@H](/C=C(\Cl)C(F)(F)F)C2(C)C)cccc1-c1ccccc1
active: [3] 4.87 µM | [5] 35 µM | [6] 14.8 µM
not listed: [2] | [10]
inactive: all other assays above

CCCC(=NOCC)C1=C(O)CC(CC(C)SCC)CC1=O (stereo unspecified)
not listed: [2] | [3]
inactive: all other assays above

COP(=S)(OC)Oc1ccc([N+](=O)[O-])c(C)c1
not listed: [2] | [3] | [10]
inactive: all other assays above

CC(C)Oc1cccc(NC(=O)c2ccccc2C(F)(F)F)c1
active: [10] 50 µM
not listed: [2] | [3] | [9]
inactive: all other assays above

CCC(C)n1c(=O)[nH]c(C)c(Br)c1=O (stereo unspecified)
inactive: [1] | [3] | [7]
active: [4] 20.4 µM | [5] 24.6 µM | [6] 23.7 µM | [10] 50 µM | [8] 30.4 µM

N#Cc1c[nH]cc1-c1cccc2c1OC(F)(F)O2
inactive: [4] | [7] | [8]
active: [1] 50 µM | [5] 50 µM | [6] 69.9 µM

Nc1c(Cl)c(F)nc(OCC(=O)O)c1Cl
not listed: [2] | [3] | [10]
inactive: all other assays above

CCN(CC)C(=O)C(C)Oc1cccc2ccccc12 (stereo unspecified)
active: [3] 80.2 µM | [5] 70.4 µM | [6] 35.5 µM
inactive: [1] | [4] | [10] | [8]

CCN(CC)c1nc(C)cc(OP(=S)(OC)OC)n1
active: [5] 50 µM
not listed: [2] | [3] | [9]
inactive: all other assays above

Cc1cnc(C2=NC(C)(C(C)C)C(=O)N2)c(C(=O)O)c1 (stereo unspecified)
inactive: [1] | [4] | [5] | [6] | [7] | [8]

Nc1c(Cl)c(Cl)nc(C(=O)O)c1Cl
not listed: [2] | [3] | [10]
inactive: all other assays above

Cc1ccc(N=CN(C)C=Nc2ccc(C)cc2C)c(C)c1
not listed: [2] | [3] | [10]
inactive: all other assays above
